Screening results from PubChem.
Only some compounds are listed: those with a hit (about 28% of all), similar ones and a draw of the others.
PTK2B oligo ant: antagonists of human Pyk2 oligomerization; Q14289; Q293 cells, Pyk2 FERM NanoBiT luminescence; stronger effect = lower value; z-score (the deposit names both 25 µM and 10 µM); actives 0.83% (n = 99,000);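 active = Z-score of -3 or lower, scaled per plate to the spread of control and sample wells; inactive = z-score above -3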;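 also: negative z-score means lost luminescence so less FERM oligomerization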
CYP2C19 act: cytochrome P450 2C19 (human) activation. recombinant CYP2C19, luciferin-H EGE luminescence; stronger effect = higher value; 0 = fully inhibited enzyme, 1 = untreated enzyme. activation factor at 5 µM. 96,000 tested, under 10 active. AID 1025;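 active = activation factor of at least 2 at 5 µM in the primary screen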;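 also: 0 = wells with 2.5 mM tranylcypromine and 1 = vehicle-only wells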
CYP2C9 activ: CYP2C9 (human) activation | recombinant CYP2C9, luciferin-H conversion, luminescence; stronger effect = higher value; factor 1 = untreated enzyme, 0 = blocked | activation factor at 5 µM | actives 1.4% (n = 96,000) | AID 1024;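 active = activation factor of 2 or more for CYP2C9 at a 5 µM dose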;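 also: 0 = sulfaphenazole-blocked wells and 1 = vehicle-only wells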
CYP2C9 inhib: inhibitors of human CYP2C9 | P11712 | CYP2C9 Supersomes, luciferin-H conversion, luminescence | inhibition, % at 5 µM | actives 20% (n = 96,000) | AID 777;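 active = blocking of liver enzyme CYP2C9 beyond about 50% at 5 µM, limit read from the data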
CYP2C19 inh: human CYP2C19 inhibition; actives 21% (n = 96,000); CYP2C19 Supersomes, luciferin-H EGE luminescence, 30 min; inhibition, % at 5 µM; AID 778; P33261;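 active = CYP2C19 inhibition above a set limit at 5 µM in the primary screen, cut at about 50% in these data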;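 also: plate controls were negative control wells for no effect and 2.5 mM tranylcypromine positive control for full effect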
* = called active by the depositor; / = not tested or not shown.

SMILES	PTK2B oligo ant	CYP2C19 act	CYP2C9 activ	CYP2C9 inhib	CYP2C19 inh
Cc1cc2n(n1)C(c1cccs1)Nc1ccccc1-2 (stereo not drawn)	0.66	0.7	0.7	35	30
COc1cccc(-c2cc(C(=O)Nc3cccc(O)c3)no2)c1	-0.73	1.1	2.3*	-130	-7
COC(=O)c1ccc(C)c(NC(=O)c2c(-c3ccccc3)noc2C)c1	-0.32	0.3	0.6	39	69*
CCn1c(=O)cc(SCC(=O)NCCCN2CCN(c3ccc(F)cc3)CC2)c2ccccc21	-0.45	0.7	1.3	-28	29
Cn1c(C(=O)NCCN2CCCCCC2)cc2c(=O)n(C)c3ccccc3c21	/	0.9	1.1	-6	7
O=C1COc2ccc(C(=O)c3ccccc3C(=O)NCc3ccco3)cc2N1	-0.55	0.3	0.9	10	67*
CC(c1ccccc1)C1CC(=O)N(C2CCCCC2)C1=O (stereo not drawn)	0.63	0.7	0.9	10	25
O=C(COc1ccc(Cl)cc1)Nc1ccc(Cl)cn1	-0.43	0.3	0.8	20	68*
COC(=O)C1=C(C)N(CC(C)C)C(=O)/C1=C\c1cccs1	-0.58	0.7	0.7	28	31
Cc1cc(OCCn2cc(/C(N)=N/O)c3ccccc32)ccc1Cl	-1.4	0.6	0.7	29	38
O=C(CSc1cccc(C(F)(F)F)c1)NC(=O)NCc1ccco1	-0.17	0.7	1	-2	26
C=CCN(C(=O)Cn1c(C(=O)OC)cc2oc(C)cc21)c1ccccc1	-1.3	0.1	0.5	48	92*
COC(=O)c1ccc(NC(=O)C2CCCN2S(=O)(=O)c2ccc(F)cc2)cc1 (stereo not drawn)	-0.55	/	/	/	/
CCn1c(C)cc2c(c1=O)C(c1ccccc1)C(C(=O)OC)=C(N)O2 (stereo not drawn)	0.36	0.8	1.1	-8	21
CCOc1ccc(Nc2ncnc3c2cnn3-c2ccccc2)cc1	/	0.9	1	-2	11
O=C(NCc1cc(C(F)(F)F)cc(C(F)(F)F)c1)C1CC(c2ccccc2[N+](=O)[O-])=NO1 (stereo not drawn)	/	0.5	1.1	-10	48
Cc1noc(C)c1CSc1nc2ccccc2c(=O)n1-c1ccc(Cl)cc1	-0.86	0.3	0	96*	71*
O=C(OCC(=O)N1CCN(C(=O)c2ccco2)CC1)c1cn(-c2ccccc2)nc1-c1ccccc1	-0.78	0.6	0.3	68*	43
Cc1nc2nc3c(cn2n1)C(=O)CCC3	0.38	0.9	0.7	33	11
CCc1ccc2[nH]c(=O)c(CN(Cc3ccco3)S(=O)(=O)c3ccc4c(c3)OCCO4)cc2c1	0.28	1.1	1.1	-10	-7
CCNC(=O)CCn1nc(-c2ccc(Cl)cc2)c2ccccc2c1=O	1.5	0.3	0.7	31	65*
CC1=C(C(=O)NC2CCC(C)CC2)C2(CCC(C)CC2)OC1=O (stereo not drawn)	/	0.7	0.7	35	30
Cc1ccccc1COc1ccc(/C(O)=C2/C(=O)C(=O)N(CCCn3ccnc3)C2c2ccco2)cc1 (stereo not drawn)	1.1	0.2	0	95*	75*
O=[n+]1cc(-c2cccc3ccccc23)n([O-])c2c1CCC2	0.03	1.1	1	2	-9
Cc1ccc(C)c(OCCOCCN2CCOCC2)c1	0.55	0.7	1.2	-15	29
SMILES	PTK2B oligo ant	CYP2C19 act	CYP2C9 activ	CYP2C9 inhib	CYP2C19 inh
Cc1ccc(S(=O)(=O)N[C@H](C(=O)N2CCC(C(=O)NCC(=O)O)CC2)C(C)C)cc1	0.87	0.9	0.8	23	9
CCOC(=O)C1CCCN(Cc2cc(Br)c(OC)cc2OC)C1 (stereo not drawn)	-0.67	0.2	1	5	84*
O=C(Nc1ccc(Br)cc1F)c1sccc1-n1cccc1	-0.59	1.1	1.1	-6	-14
CC1=NCC(C)c2c1[nH]c1ccccc21 (stereo not drawn)	-0.39	0.9	1.1	-5	12
CCOC(=O)c1cnc(SC2CC(=O)N(c3ccc(OC)c(OC)c3)C2=O)nc1N (stereo not drawn)	0.78	0.6	0.1	92*	38
Cc1ccccc1OCCNc1ccc(C(F)(F)F)cc1[N+](=O)[O-]	-0.97	0.3	0.6	37	75*
CCCc1cc(=O)n2[nH]c(CCc3ccccc3)nc2n1	-0.91	0.9	0.5	52*	6
COc1ccc(NC(=O)Cn2c(C)cc(=O)c3cccc(OC)c32)cc1	0.29	1	0.9	6	3
CCOC(=O)Cc1csc(SCC(=O)Nc2cccc(Cl)c2)n1	1.3	0.7	0.3	66*	32
CCCCN1CC(O)=C(c2nc3ccccc3[nH]2)C1=N	-0.62	0.3	0.5	52*	71*
